# Laboratory results: PubChem BioAssay AID624141 (Broad Institute, 2012)
# Out of some 17,000 compounds screened, about 260 (1.5%) were called active.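 Rule for the calls: active = spot fluorescence over background with P-value below 7% in all four replicate spots, showing protein binding; inactive = the rest.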 Shown is part of a subset that was picked to be rich in actives.
# Target: Myc proto-oncogene protein (Homo sapiens) (UniProt P01106)
# Assay: binders of human c-Myc, primary screen, biochemical, small molecule microarray, anti-His fluorescence (AID 624141)
# Details: His-c-Myc binding
# Sequence of Myc proto-oncogene protein (Homo sapiens) (P01106 whole entry, looked up): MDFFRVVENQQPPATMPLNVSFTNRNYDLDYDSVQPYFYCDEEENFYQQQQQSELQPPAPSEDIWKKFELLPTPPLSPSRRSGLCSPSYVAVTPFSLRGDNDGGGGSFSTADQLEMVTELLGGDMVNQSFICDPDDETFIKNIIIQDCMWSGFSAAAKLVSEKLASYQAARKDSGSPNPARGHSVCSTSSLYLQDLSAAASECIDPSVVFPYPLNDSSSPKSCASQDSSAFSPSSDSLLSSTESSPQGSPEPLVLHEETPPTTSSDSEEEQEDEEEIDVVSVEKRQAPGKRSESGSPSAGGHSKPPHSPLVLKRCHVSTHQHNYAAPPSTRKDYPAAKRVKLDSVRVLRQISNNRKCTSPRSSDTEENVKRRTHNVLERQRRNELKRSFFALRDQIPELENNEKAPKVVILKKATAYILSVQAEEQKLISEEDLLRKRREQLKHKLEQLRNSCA
row,Structure (SMILES),outcome
1,C[C@@H]1CN([C@@H](C)CO)C(=O)CCCn2cc(nn2)CO[C@@H]1CN(C)C(=O)C1CCCCC1,inactive
2,O=C1O[C@H](c2ccccc2)[C@H](c2ccccc2)N2[C@H]1[C@@H](C(=O)N1CCN(c3ncccn3)CC1)[C@]1(C(=O)Nc3ccccc31)[C@H]2c1ccc(OCCO)cc1,inactive
3,CN(CC(=O)O)S(=O)(=O)c1ccc(F)c2ccccc12,inactive
4,C[C@H]1CN([C@@H](C)CO)C(=O)c2cccc(NC(=O)Nc3ccccc3)c2O[C@@H]1CN(C)S(=O)(=O)c1ccc(F)cc1,inactive
5,O=C(C1=C[C@H](c2coc3ccccc3c2=O)C[C@H](OCc2ccc(CO)cc2)O1)N1CCOCC1,inactive
6,C[C@@H]1CN([C@H](C)CO)C(=O)c2cccc(NS(=O)(=O)c3cccs3)c2O[C@@H]1CN(C)C(=O)Nc1cccc2ccccc12,inactive
7,CC(C)NC(=O)N(C)C[C@H]1OCCCC[C@@H](C)Oc2ccc(NS(C)(=O)=O)cc2C(=O)N([C@H](C)CO)C[C@H]1C,inactive
8,C[C@@H]1CCCCO[C@H](CN(C)C(=O)Cc2ccccc2)[C@H](C)CN([C@H](C)CO)C(=O)c2cc(NS(=O)(=O)c3cn(C)cn3)ccc2O1,inactive
9,CC(C)NC(=O)Nc1ccc2c(c1)C(=O)N([C@@H](C)CO)C[C@H](C)[C@H](CN(C)C(=O)c1ccccc1)OCCCC[C@@H](C)O2,inactive
10,C[C@H]1CN([C@@H](C)CO)C(=O)CCCn2cc(nn2)CO[C@@H]1CN(C)S(=O)(=O)c1cccs1,inactive
11,Cc1cccc(OCCCC(=O)Nc2sc3c(c2C(N)=O)CCCC3)c1C,inactive
12,COc1ccc(S(=O)(=O)N(C)C[C@H]2Oc3c(NS(=O)(=O)c4cccs4)cccc3C(=O)N([C@H](C)CO)C[C@@H]2C)cc1,inactive
13,COc1ccc(C#Cc2ccc3c(c2)[C@]2(C(=O)N3)[C@H](C(=O)N3CCc4cc(OC)c(OC)cc4C3)[C@H]3C(=O)O[C@H](c4ccccc4)[C@H](c4ccccc4)N3[C@@H]2c2ccc(O)cc2)cc1,inactive
14,C[C@H]1CN([C@@H](C)CO)C(=O)c2cc(N(C)C)ccc2O[C@@H]1CN(C)C(=O)Nc1ccc2c(c1)OCO2,inactive
15,C[C@H]1CN([C@@H](C)CO)C(=O)c2cccc(NC(=O)c3cnccn3)c2O[C@H]1CN(C)C(=O)Nc1ccccc1,inactive
16,COc1ccc(C#Cc2ccc3c(c2)[C@]2(C(=O)N3)[C@H](C(=O)N3CCCCCCC3)[C@H]3C(=O)O[C@H](c4ccccc4)[C@H](c4ccccc4)N3[C@@H]2c2ccc(O)cc2)cc1,inactive
17,CCn1c(SCC(=O)Nc2sc3c(c2C#N)CCCC3)nnc1-c1ccccc1O,inactive
18,CN(C)CCCSc1ccccc1NC(=O)/C=C/c1ccccc1,inactive
19,C[C@H](CO)N1C[C@H](C)[C@@H](CN(C)Cc2ccccc2)Oc2c(NC(=O)C3CCOCC3)cccc2C1=O,inactive
20,c1ccc2[nH]c(NCCN3CCOCC3)nc2c1,inactive
21,C[C@@H]1CN([C@@H](C)CO)C(=O)c2cc(NC(=O)Nc3cccc4ccccc34)ccc2O[C@@H]1CN(C)Cc1ccc(-c2ccccc2)cc1,inactive
22,COC(=O)c1cc(C)sc1NC(=S)Nc1ncn(Cc2ccc(F)cc2Cl)n1,inactive
23,C[C@@H]1CCCCO[C@@H](CN(C)C(=O)c2ccccc2)[C@@H](C)CN([C@@H](C)CO)C(=O)c2cc(NS(=O)(=O)c3ccccc3)ccc2O1,inactive
24,C[C@H](CO)N1C[C@H](C)[C@@H](CN(C)C(=O)NC2CCCCC2)Oc2c(NC(=O)Nc3ccc(F)cc3)cccc2C1=O,inactive

row,Structure (SMILES),outcome
1,C[C@H](CO)N1C[C@H](C)[C@H](CN(C)C)Oc2ccc(NC(=O)Nc3ccc(F)cc3)cc2CC1=O,inactive
2,C[C@@H]1CN([C@H](C)CO)C(=O)c2cc(NC(=O)c3ccncc3)ccc2O[C@@H]1CN(C)C(=O)Nc1ccc(F)cc1,inactive
3,O=c1c2ccccc2[nH]c(=S)n1CCN1CCC(=C(c2ccc(F)cc2)c2ccc(F)cc2)CC1,active
4,C[C@@H]1CCCCO[C@H](CN(C)C(=O)Nc2ccc3c(c2)OCO3)[C@H](C)CN([C@H](C)CO)C(=O)c2cc(NS(C)(=O)=O)ccc2O1,inactive
5,COc1ccccc1NC(=O)c1ccc(OCC(=O)Nc2ccccc2F)cc1,inactive
6,C[C@H]1CN([C@@H](C)CO)C(=O)Cc2cc(N(C)C)ccc2O[C@@H]1CN(C)S(=O)(=O)c1ccc(F)cc1,inactive
7,CC(C)NC(=O)N(C)C[C@H]1OCCCC[C@H](C)Oc2ccc(NC(=O)Nc3ccc4c(c3)OCO4)cc2C(=O)N([C@H](C)CO)C[C@@H]1C,inactive
8,COCCOC(=O)N1C(=O)[C@@]2(c3cc(C#CCNC(N)=O)ccc31)[C@H](C(=O)N1CCN(c3ncccn3)CC1)[C@H]1C(=O)O[C@H](c3ccccc3)[C@H](c3ccccc3)N1[C@@H]2c1ccccc1OCCO,inactive
9,COC(=O)C1=CO[C@@H](O[C@@H]2O[C@H](CO)[C@@H](O)[C@H](O)[C@H]2O)[C@@H]2[C@@H](C)[C@@H](OC(=O)C3=CO[C@@H](O[C@@H]4O[C@H](CO)[C@@H](O)[C@H](O)[C@H]4O)[C@@H]4[C@@H](C)[C@@H](OC(C)=O)C[C@H]34)C[C@H]12,inactive
10,CC(C)NC(=O)N(C)C[C@@H]1OCCCC[C@@H](C)Oc2ccc(NC(=O)Nc3ccccc3)cc2C(=O)N([C@H](C)CO)C[C@@H]1C,inactive
11,C[C@@H]1CCCCO[C@H](CN(C)C(=O)Nc2ccccc2)[C@H](C)CN([C@@H](C)CO)C(=O)c2cc(N(C)C)ccc2O1,inactive
12,O=C(COc1ccc(C(=O)Nc2ccccc2Cl)cc1)Nc1ccc(Oc2ccccc2)cc1,inactive
13,CC1=COC(O[C@@H]2O[C@H](CO)[C@@H](O)[C@H](O)[C@H]2O)C2C1CC(O)C2CO (some centres not stated),inactive
14,C=CC1c2cc(O)c(OC)cc2CCN1Cc1cccc(OC(F)(F)F)c1 (configuration not stated),inactive
15,Cc1ccc(-n2c(SCC(=O)Nc3ccccc3F)nnc2-c2ccccc2)cc1C,inactive
16,Cc1nc(SCC(=O)O)[nH]c(=O)c1Oc1ccccc1,inactive
17,Cc1noc(C)c1NC(=O)Nc1cccc2c1O[C@@H](CN(C)Cc1ccc3c(c1)OCO3)[C@@H](C)CN([C@@H](C)CO)C2=O,inactive
18,C[C@@H]1CN([C@@H](C)CO)C(=O)c2cc(NC(=O)C3CCCCC3)ccc2O[C@@H]1CN(C)S(=O)(=O)c1ccc(F)cc1,inactive
19,Nc1nnc(SCC(=O)Nc2ccc(Cl)cc2O)s1,inactive
20,Cc1cc(C)cc(Oc2c(C(F)(F)F)oc3cc(OCC(=O)O)ccc3c2=O)c1,active
21,C[C@@H]1CCCCO[C@@H](CN(C)C(=O)Nc2ccccc2)[C@@H](C)CN([C@@H](C)CO)C(=O)c2cc(N(C)C)ccc2O1,inactive
22,C[C@H]1CCCCO[C@@H](CN(C)C(=O)c2ccccc2)[C@@H](C)CN([C@@H](C)CO)C(=O)c2cc(NS(=O)(=O)c3ccccc3)ccc2O1,inactive
23,O=C(NCCCn1ccnc1)c1cnn2c(C(F)(F)F)cc(-c3ccccc3)nc12,inactive
24,O=C(c1ccc(F)cc1)C1CCN(CCCCc2ccccc2)CC1,inactive

row,Structure (SMILES),outcome
1,C[C@@H]1CN([C@@H](C)CO)C(=O)c2cc(NC(=O)Cc3ccccc3)ccc2O[C@@H](C)CCCCO[C@@H]1CN(C)C(=O)Nc1ccccc1,inactive
2,Cc1cc(C)nc(SC2CCCCC2NS(=O)(=O)c2ccc(Cl)cc2)n1 (configuration not stated),inactive
3,Cn1nnc(NC(=O)COc2ccc(Cl)cc2Cl)n1,inactive
4,COc1ccc(NC(=O)N(C)C[C@@H]2Oc3ccc(NS(C)(=O)=O)cc3C(=O)N([C@@H](C)CO)C[C@@H]2C)cc1,inactive
5,CCCCCc1ccc(/C=C/C(=O)Nc2ccccc2C(=O)O)cc1,active
6,Cc1cc(C)c2nc(-c3cccnc3)cc(C(=O)Nc3sc(Cc4ccccc4)cc3C(N)=O)c2c1,inactive
7,C[C@H](CO)N1C[C@H](C)[C@@H](CN(C)C)Oc2c(NC(=O)Nc3ccc(F)cc3)cccc2C1=O,inactive
8,C[C@@H]1CCCCO[C@H](CN(C)C(=O)Nc2ccccc2)[C@H](C)CN([C@H](C)CO)C(=O)c2cc(NC(=O)Nc3ccccc3)ccc2O1,inactive
9,C/C=C1/[C@H](O[C@@H]2O[C@H](CO)[C@@H](O)[C@H](O)[C@H]2O)OC=C2C(=O)O[C@@H]3C[C@@H](C(C)CO)[C@H](COC(=O)C[C@H]21)[C@H]3C (some centres not stated),inactive
10,Cc1noc(C)c1S(=O)(=O)Nc1cccc2c1O[C@@H](CN(C)S(=O)(=O)c1cn(C)cn1)[C@@H](C)CN([C@H](C)CO)C2=O,inactive
11,C[C@@H]1CN([C@H](C)CO)C(=O)c2cc(NS(=O)(=O)c3cn(C)cn3)ccc2O[C@@H](C)CCCCO[C@H]1CN(C)C,inactive
12,O=C(NCc1ccco1)c1nc2ncccn2n1,inactive
13,C[C@H](CO)N1C[C@H](C)[C@H](CN(C)S(=O)(=O)c2cn(C)cn2)Oc2ccc(N(C)C)cc2C1=O,inactive
14,C[C@H](CO)N1C[C@H](C)[C@H](CN(C)C(=O)Nc2ccc(C(F)(F)F)cc2)Oc2ccc(NS(=O)(=O)c3ccccc3)cc2CC1=O,inactive
15,COC1OC(O)C(O)C12CC[C@@]1(O2)[C@H](C)C[C@H]2OC(=O)[C@@]3(C)CCC[C@]1(C)C23 (some centres not stated),inactive
16,COc1ccc(S(=O)(=O)N(C)C[C@H]2Oc3c(NC(=O)C4CCOCC4)cccc3C(=O)N([C@@H](C)CO)C[C@@H]2C)cc1,inactive
17,C[C@@H]1CCCCO[C@@H](CN(C)C(=O)Cc2ccccc2)[C@H](C)CN([C@@H](C)CO)C(=O)c2cc(NC(=O)Nc3ccc(F)cc3)ccc2O1,active
18,CNC[C@@H]1Oc2c(NC(=O)Nc3ccccc3)cccc2C(=O)N([C@@H](C)CO)C[C@@H]1C,inactive
19,CCOC(=O)c1ccc(COC(=O)c2cc(=O)[nH]c3ccccc23)o1,inactive
20,Cc1ccc(OCC(=O)Nc2cc(-c3nc4cc(C)c(C)cc4o3)ccc2C)cc1,inactive
21,C[C@@H]1CCCCO[C@H](CN(C)C(=O)CCC(F)(F)F)[C@@H](C)CN([C@@H](C)CO)C(=O)c2cc(NC(=O)c3ccncc3)ccc2O1,inactive
22,CCO[C@H]1OC(C(=O)O)=C[C@@H](C2CCCCC2)[C@@H]1CCCO,inactive
23,C[C@@H]1CN([C@@H](C)CO)C(=O)c2cc(NC(=O)CCCN(C)C)ccc2O[C@@H](C)CCCCO[C@H]1CN(C)Cc1ccc2c(c1)OCO2,inactive
24,C[C@H](CO)N1C[C@H](C)[C@H](CN(C)Cc2ccc(C(=O)O)cc2)Oc2c(NC(=O)C3CCOCC3)cccc2C1=O,inactive
